Drawing on ChEMBL document CHEMBL3988442, “University of Dundee, Small-Polar-MMV Screening Library” (2021), this text covers Percent Effect for 50 compounds.

Test [1] deals with T1, Aspartate--tRNA(Asp/Asn) ligase (Mycobacterium tuberculosis (strain ATCC 25618 / H37Rv)) (UniProt P9WFW3).
T1 sequence (whole entry): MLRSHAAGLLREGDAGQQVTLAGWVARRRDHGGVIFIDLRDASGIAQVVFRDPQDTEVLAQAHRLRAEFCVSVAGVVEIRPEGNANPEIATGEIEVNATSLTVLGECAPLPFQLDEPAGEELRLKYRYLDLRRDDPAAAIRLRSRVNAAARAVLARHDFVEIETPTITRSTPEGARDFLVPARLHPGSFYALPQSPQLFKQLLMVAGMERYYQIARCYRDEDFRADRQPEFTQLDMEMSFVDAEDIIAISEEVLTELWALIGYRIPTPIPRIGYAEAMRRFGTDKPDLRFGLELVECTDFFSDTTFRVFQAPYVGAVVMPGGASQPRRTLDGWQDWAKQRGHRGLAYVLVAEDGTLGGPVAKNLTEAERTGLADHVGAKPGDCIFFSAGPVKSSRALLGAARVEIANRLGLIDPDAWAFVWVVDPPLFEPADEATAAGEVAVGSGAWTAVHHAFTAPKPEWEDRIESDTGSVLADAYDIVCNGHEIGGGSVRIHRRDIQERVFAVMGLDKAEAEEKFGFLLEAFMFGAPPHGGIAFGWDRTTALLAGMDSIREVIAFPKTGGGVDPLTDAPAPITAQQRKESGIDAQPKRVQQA
Kind of test: Assay for Asp RNA synthetase-1 from Mycobacterium tuberculosis. The conditions noted are these: 30 µM. On the set-up: scale not given: direction of the effect not stated beside the values. It counts as functional.

Test [2] deals with Shiga toxin 2 (Escherichia coli O157:H7) (UniProt P09385+P09386). Kind of test: E. coli 0.157:H7 Shiga Toxin SOP - stx2 screening assay. It counts as functional. On the set-up: scale not given: direction of the effect not stated beside the values. The conditions noted are these: 30 µM.

In the case of `Cc1ccsc1CN(C)Cc1nc2c(cnn2C)c(=O)[nH]1`, the Percent Effect in test [1] was -2.46%; in test [2], -6.66%.
On the same counts, the results for `Cc1cnn(CC2CCCCN2Cc2nnc(-c3ccco3)o2)c1` (stereo not given) are 11.6% and 2.18%.
On the same counts, the results for `Cn1cc(C(=O)N[C@@H]2CN(Cc3cccs3)[C@@H]3CCCO[C@@H]32)cn1` are 1.75% and -2.87%.
The corresponding values for `CCC1(CC)Cc2ccccc2-c2nc(NCCO)[nH]c(=O)c21` are 6.5% and 17.7%.
On to `Cc1nc(C2(O)CCCNCC2)sc1CCOc1ccc(Cl)cc1` (stereo not given), for which the Percent Effect in test [1] is -4%; in test [2] it was -45.5%.
Consider `COc1cccc(CN2CCOC(Cn3nc(C)cc3C)C2)c1` (stereo not given), for which the Percent Effect in test [1] is 1.48%; in test [2], -0.88%.
Consider `Cc1cc(C)cc(-c2ccc(CC3(C(=O)O)CCOCC3)cc2)c1`, for which the results for the Percent Effect in test [1] and in test [2] were 4.9% and -4.63%, respectively.
The corresponding values for `COCCOc1cccc(C(=O)N2CCCC(n3cccn3)C2)c1` (stereo not given) are 1.18% and -14.5%.
On the same counts, the results for `CCCC(C)C(=O)N1CCC(n2cccc2C(=O)OC)CC1` (stereo not given) are 0.787% and -16.1%.
On the same counts, the results for `Cc1nnc2n1CCN(Cc1csc(Cc3ccccc3)n1)C2` are -4.28% and 1.17%.
`CC1CCc2nc(O)c(C(=O)NCCN(C)C)cc2C1` (stereo not given): the results for the Percent Effect in test [1] and in test [2] were -0.552% and -8.38%, respectively.
The corresponding values for `OC(CN1CCN(Cc2nnc(C3CC3)o2)CC1)c1ccccc1` (stereo not given) are -1.28% and 6.16%.
On the same counts, the results for `CN(Cc1nnc(C2CC2)n1C)C1CCN(Cc2ccccc2F)C1` (stereo not given) are -3.49% and -40.3%.
The corresponding values for `CCOc1ccc(CN2CCN(C(=O)c3ccc(C)n3C)CC2)cc1` are 2.42% and 8.86%.
As to `COCc1nc(C(=O)N2CCCCC2Cn2cccn2)cs1` (stereo not given), the Percent Effect in test [1] was found to be 1.01%; in test [2], 16.6%.
On the same counts, the results for `NC(=O)c1cc(C2CCCN(C(=O)CCc3cscn3)C2)n[nH]1` (stereo not given) are -4.07% and -14.1%.
On the same counts, the results for `CC(C)CN1C(=O)C2(CCN(Cc3nccs3)C2)c2ccccc21` (stereo not given) are -0.662% and -65.4%.
On the same counts, the results for `Cn1cnnc1C1CCCN(C(=O)NCCOc2ccccc2)C1` (stereo not given) are -4.29% and -30.2%.
Turning to `CO[C@@H]1CC[C@H]2[C@H]1OCCN2C(=O)c1ccc(C)o1`, the Percent Effect in test [1] is 2.26%; in test [2], -16.7%.
The corresponding values for `COc1cccc(CN2CCCC2c2c(C)nn(C)c2C)c1` (stereo not given) are 2.17% and -4.12%.
On the same counts, the results for `CN(C)C(=O)[C@@H]1C[C@@H]2CCN(Cc3ccc4c(c3)OCO4)C[C@@H]2O1` are -0.869% and 3.86%.
The corresponding values for `c1cncc(COCc2nnc3n2CCN(Cc2ccoc2)C3)c1` are -0.0297% and -40.3%.
For `COc1ccc(Cl)cc1C(=O)N1CCOC2(CNCCOC2)C1` (stereo not given), the Percent Effect in test [1] is -0.926%; in test [2], 11.2%.
With `Fc1cnc(N2CCC3(COCc4cnc(NCC5CC5)nc43)C2)nc1` (stereo not given), the Percent Effect in test [1] was 1.39%; in test [2], 2.48%.
The corresponding values for `Cn1cc(NC(=O)N2CCC(CN3CCCC3)CC2)ccc1=O` are -3.79% and -22.6%.
For `Cc1csc(N2CCCN(Cc3noc(C)n3)CC2)n1`, the Percent Effect was 1.56% in test [1] and -19.8% in test [2].
The corresponding values for `CCCn1c(C)c(CC(=O)N(C)CCOC)c2c1CC(C)(C)CC2=O` are 1.4% and -6.17%.
On the same counts, the results for `COc1ccc(C2=CCN(C(=O)C3CCN(C)C(=O)C3)CC2)cc1` (stereo not given) are 3.17% and 27.5%.
On the same counts, the results for `COc1cccc(C2CCCN2C(=O)c2cc3c([nH]c2=O)CCC3)c1` (stereo not given) are 1.28% and -5.59%.
`COc1ccccc1CC(=O)N1CCC(NCc2cccnc2)CC1`: the Percent Effect in test [1] was 1.11%; in test [2] it was 22.4%.
On the same counts, the results for `O=C(C1=CC2(CCNCC2)c2ccccc21)N1CCCC1` are 3.17% and -0.391%.
With `Clc1ccccc1C1(c2ccnc(-c3ccncc3)n2)CCNCC1`, the Percent Effect in test [1] was 0.832%; in test [2] it was -43.2%.
Regarding `O=C(C1CCC1)N1CCC2(COCc3cnc(N4CCOCC4)nc32)C1` (stereo not given), the Percent Effect in test [1] is 2.45%; in test [2], -34.1%.
The corresponding values for `Cc1nccc(CNC(=O)NCCOc2ccc(F)c(F)c2)n1` are -2.26% and -21%.
On the same counts, the results for `CN(Cc1nnc(-c2ccco2)o1)CC1CCCN1c1cccnn1` (stereo not given) are 7.29% and 11.7%.
On the same counts, the results for `CCC(NC(=O)C1CCN(S(=O)(=O)N(C)C)CC1)c1ccc(C)c(C)c1` (stereo not given) are 4.22% and -32.8%.
Take `O=C(CN(C1=NCCCC1)c1ccccc1)c1ccccc1`: the figures for the Percent Effect in test [1] and in test [2] were 2.67% and -26.2%, respectively.
For the compound `Cc1csc(C2CCCCN2C(=O)CN(C)C2CC2)n1` (stereo not given), the Percent Effect in test [1] was -4.06%; in test [2] it was -4.47%.
On the same counts, the results for `CCc1nc(C2CCCN2CC(=O)Nc2c(C)n[nH]c2C)no1` (stereo not given) are -2.31% and 2.91%.
The corresponding values for `O=C(c1c[nH]c(=O)c(Cl)c1)N1C[C@@H]2CC[C@H](C1)N(Cc1ccccc1)C2` are -1.71% and 3.61%.
As for `Cc1cc(C(=O)N2C[C@@H]3COC[C@]3(c3nnc(C4CC4)o3)C2)on1`, the Percent Effect in test [1] is 2.94%; in test [2] it was -27.3%.
The corresponding values for `O=C(c1cscn1)N1CCC2(CCN(Cc3cccs3)CC2)C1` are -4.17% and -7.4%.
The corresponding values for `c1cc2nccc(CC3CCCN(Cc4ncc[nH]4)CC3)c2cn1` (stereo not given) are 5.02% and -54.1%.
The corresponding values for `Cc1cc(C[S+]([O-])CC(=O)NCC(C)C)no1` (stereo not given) are -2.03% and 4.91%.
For the compound `O=C(Cn1cccnc1=O)NC(Cc1ccsc1)c1ccccn1` (stereo not given), the Percent Effect is -3.14% in test [1] and -4.55% in test [2].
On the same counts, the results for `Cn1ccnc1CN1CCN(CC(O)c2ccc(F)c(F)c2)CC1` (stereo not given) are 1.33% and -1.4%.
On the same counts, the results for `N#Cc1ccc(OCCOc2ccccc2C(=O)N2CCOCC2)cc1` are 8.62% and -58.2%.
Take `Cc1noc([C@H]2COC[C@H]3CN(C(=O)Cc4ccc(F)cc4)C[C@H]32)n1`: the Percent Effect in test [1] is -3.45%; in test [2] it was 23.4%.
Take `CC(=O)N1CCn2cc(CNC(=O)c3cccn3C)nc2C1`: the Percent Effect is 1.43% in test [1] and -9.92% in test [2].
The corresponding values for `COCC(=O)N1CCCC2(CCN(c3ccsc3)C2=O)C1` (stereo not given) are -1.49% and 0.668%.
